Results published in the supplement of paper PMC8047044.

Each compound was assayed on Neuro-2a (assay: neurite formation score, plate-normalized to DMSO control mean 5.04 (score (0-8 scale)); higher = more or longer neurites). Settings: 1 µM.
Description: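 Neuro-2a mouse neuroblastoma cells in PLL-coated 96-well plates were pre-treated for 1 h in DMEM(+) with each kinase inhibitor at 1 µM, then switched to serum-free DMEM(-) with inhibitor to induce neurite outgrowth and fixed about 2-3 h later. Three blinded observers scored neurite formation from 0 (no neurites) to 8 (long neurites on almost all cells).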

Row | Structure (SMILES) | neurite formation score
1 | CC1=C(C(=O)Nc2cc3cn[nH]c3cc2F)C(c2ccc(C(F)(F)F)cc2)CC(=O)N1 (configuration not stated) | 0.236
2 | CCCCCCCCCCCCCCCCCC(=O)OC[C@H](CO)OC(=O)CCCCCCCCCCCCCCCCC [1,2-Distearoyl-sn-glycerol] | 4.54
3 | CN1CCN(c2ccc3nc(-c4c(N)c5c(F)cccc5[nH]c4=O)[nH]c3c2)CC1 [Dovitinib (TKI-258, CHIR-258)] | 4.88
4 | CCCS(=O)(=O)Nc1ccc(F)c(C(=O)c2c[nH]c3ncc(-c4ccc(Cl)cc4)cc23)c1F [Vemurafenib (PLX4032, RG7204)] | 3.91
5 | Cc1nc(Nc2cnn(C3CCNCC3)c2)nc2c1N(C)C(=O)c1cc3ccccc3cc1N2C | 3.96
6 | CN(C[C@@H]1COCCO1)S(=O)(=O)Nc1ccc2ccc3ncc(-c4cnn(C)c4)cc3c(=O)c2c1 | 5.29
7 | Cn1c(=O)c(F)c(Nc2ccc(I)cc2F)c2c(=O)n(C[C@@H](O)CO)cnc21 | 4.88
8 | COc1ccc(-c2ccc3ncc4c(c3c2)n(-c2ccc(N3CCNCC3)c(C(F)(F)F)c2)c(=O)n4C)cn1 | 4.29
9 | CCOc1ccn(-c2ccc(F)cc2)c(=O)c1C(=O)Nc1ccc(Oc2ccnc(N)c2Cl)c(F)c1 | 5.24
10 | CS(=O)(=O)c1ccc(-c2cnc(N)c(C(=O)Nc3ccccc3)n2)cc1 | 4.24
11 | COc1ncc(-c2ccc3nccc(-c4ccnnc4)c3c2)cc1NS(=O)(=O)c1ccc(F)cc1F | 2.63
12 | Cc1cc(Nc2ncc(Cl)c(Nc3ccccc3S(=O)(=O)C(C)C)n2)c(OC(C)C)cc1C1CCNCC1 | 4.24
